Bioassay records from PubChem.
In the library only some 19% were active in any assay of this set; here they are far more common.
TDP1 cell noCPT: qHTS for Inhibitors of human tyrosyl-DNA phosphodiesterase 1 (TDP1): qHTS in cells in absence of CPT; DT40 Tdp1-/- hTDP1 cells, no CPT, ATP luminescence, 48 h; Potency, µM (highest dose often 46.2 µM), for the others: top-dose activity change, negative = growth inhibition, usual class: inhibitors; 420,000 tested, 15% active; AID 686978, 2013; also: potency is read from the fitted curve at half-maximal effect; nearly all actives have a fitted effect of over 55% in size
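No-CPT arm: Tdp1-/-;hTDP1 DT40 cells (400/well) plus compounds, incubated ≥48 hr at 37 °C. Readout CellTiter-Glo luminescence.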
HT1080 IDH1KD tx: kills HT-1080 cells with IDH1 knockdown; Potency, µM (series often up to 46.1 µM), without a hit: at the highest dose activity, negative = toxicity, most hits filed as cytotoxic; 360,000 tested, 2% active; HT-1080 IDH1 knockdown viability, ATP luminescence, 48 h; AID 686971;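 also: potency is read from the fitted curve at half-maximal effect; 0% = DMSO wells and -100% = cell-free medium wells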
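Using the IDH1-knockdown HT-1080 line run in the same batch and compound series as the NT line, viability after 48 h at 37 °C was determined by CellTiter-Glo luminescence and expressed as % activity.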
IL-1B inflam inh: inhibitors of inflammasome signaling (IL-1 beta secretion). AID 743279. THP-1 LPS/ATP IL-1B secretion, AlphaLISA, 16 h; hits give low values. activity change, % at 57.5 µM. 360,000 tested, 4.7% active; in the data active = activity change below about -50%; inconclusive = mostly about -30% to -49%
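Secreted IL-1B measured by AlphaLISA bead assay after 16 h compound exposure of THP-1 cells; compounds (final up to 57.5 uM) added 1 h before LPS (250 ng/mL) and ATP (1.25 mM) stimulation; lower signal means less secretion.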
HT1080NT lethal: kills 2HG-producing HT-1080-NT fibrosarcoma cells. HT-1080-NT fibrosarcoma viability, CellTiter-Glo ATP luminescence, 48 h. Potency, µM (highest dose often 46.1 µM), for inactives: at the top dose activity, negative = less viability, hits mostly cytotoxic. 360,000 tested, 1.6% active. AID 686970;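 also: NT is the 2HG producing partner of a matched IDH1 knockdown line; potency is read from the fitted curve at half-maximal effect; 0% = DMSO-treated cells and -100% = media-only wells without cells; nearly all actives have a fitted effect of over 55% in size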
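HT-1080-NT; 750 cells/well; 5% FBS RPMI; 48 h compound, 37 degrees C; CellTiter-Glo luminescence; curve fitting and curve-class assignment.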
DT40 TDP1 CPT: growth inhibition of DT40 Tdp1-/-;hTDP1 cells with camptothecin (screen for TDP1 inhibitors) | chicken DT40 Tdp1-/-;hTDP1 cells + 20 nM CPT, ATP luminescence, 48 h | 420,000 tested, 12% active | Potency, µM (titrated, usually from 46.2 µM), inactives show at the highest dose activity change, negative = growth inhibition, actives largely listed as inhibitors; also: potency is read from the fitted curve at half-maximal effect; nearly all actives have a fitted effect of over 55% in size
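Cell growth measured by CellTiter-Glo luminescence after a minimum 48 h, 37 C compound exposure with 20 nM CPT in Tdp1-knockout DT40 cells stably expressing hTDP1, seeded 400/well; qHTS titration format.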
An asterisk follows results filed as active; ? = inconclusive; . = not tested or not shown; [ ] = another dose, or the depositor's remark. Unless noted, calls follow the shape of the dose curve; as a rule, active = well fitted curve in the direction sought with a large enough effect; inconclusive = small, poorly fitted or top-dose-only effect, or another doubt; inactive = no such curve, though single readings can be large; an effect the other way counts as inactive or inconclusive. Unless noted, % is scaled to controls: 0 for no effect and ±100 for the full control effect.

SMILES	TDP1 cell noCPT	HT1080 IDH1KD tx	IL-1B inflam inh	HT1080NT lethal	DT40 TDP1 CPT
O=[N+]([O-])c1ccccc1S(=O)(=O)NCc1ccccn1	12.3%	.	.	.	-11.9%
COc1ccc(S(=O)(=O)NC2CC(=O)N(c3ccc(C)c(C)c3)C2)cc1 (stereo not drawn)	16.4µM*	1.0%	-13.7	1.7%	?
CCc1ccc(S(=O)(=O)c2nnn3c2nc(Nc2cccc(C)c2C)c2sccc23)cc1	20.6µM*	.	.	.	23.1µM*
FC(F)(F)c1ccc(N2CCN(c3cc(-c4ccccc4)nc4ncnn34)CC2)nc1	3.26µM*	0.0%	-61.2*	-10.3%	3.66µM*
Cc1ccc(CCNC(=O)Cn2ccc3cc(S(=O)(=O)N4CCCC4)ccc32)cc1	23.1µM*	-6.3%	21.4	-16.7%	?
CC(C)N(c1ccccc1)c1ccc(NC(=O)COC(=O)CCN2C(=O)c3cccc([N+](=O)[O-])c3C2=O)cc1	16.4µM*	?	-23.9	-27.3%	?
COC(=O)c1scc(-c2ccc(C)cc2)c1S(=O)(=O)Nc1cc(C)ccc1OC	23.1µM*	.	.	.	?
COc1ccc(NC(=O)C(NS(=O)(=O)c2cccc3nsnc23)c2ccccc2)cc1 (stereo not drawn)	-6.9%	.	.	.	-24.5%
O=S(=O)(NCc1ccc(F)cc1)c1ccc2[nH]c3c(c2c1)CCCC3	16.4µM*	.	.	.	?
Cc1ccc(-n2c(-c3ccco3)nc3c(cnn3-c3ccc(C)cc3)c2=O)cc1	4.11µM*	6.6%	15.1	6.5%	?
COc1cccc(C2=NCCc3cc4c(cc32)OCO4)c1OC	?	0.4%	-6.1	-3.3%	-3.0%
COc1cccc(N2CCN(C(=S)Nc3ccc(F)cc3)CC2)c1	2.5%	4.1%	-0.1	2.6%	14.6%
CCCCn1nnnc1C(c1ccccc1)N1CCN(c2ncc(C(F)(F)F)cc2Cl)CC1 (stereo not drawn)	18.4µM*	-21.0%	8.3	-13.7%	?
O=C1C2C3C=CC(C3)C2C(=O)N1/N=C/c1cc(Br)cc([N+](=O)[O-])c1O (stereo not drawn)	23.1µM*	?	-26.7	?	?
O=C(O)c1cc(O)ccc1N=Nc1ccccc1	16.4µM*	-5.8%	?	-11.5%	?
CC(NC(=O)C1CCC(C)(C(=O)O)C1(C)C)c1ccccc1 (stereo not drawn)	-17.7%	1.7%	-5.7	-6.3%	-24.0%
CCOC(=O)c1c(C)c(C)n(Cc2ccc(OC)c(OC)c2)c1C	18.4µM*	-24.3%	-3.0	-16.2%	20.6µM*
COc1ccc(C(=O)C2CCCN(C(=O)c3csc(C(C)=O)c3)C2)c(C)c1 (stereo not drawn)	-18.4%	-7.7%	11.6	2.6%	?
CCCOc1ccc(CC(=O)N/N=C\c2ccc(F)cc2)cc1	?	-7.9%	-2.0	-6.8%	-23.0%
CCOc1ccc(NC(=O)c2sc3nc4c(c(-c5ccccc5)c3c2N)C(=O)CC(C)(C)C4)cc1	-19.4%	.	.	.	?
Cc1ccc(C(C)C)c(OCC(=O)NCC(c2cccs2)N2CCOCC2)c1 (stereo not drawn)	13µM*	-2.5%	?	-21.1%	25.9µM*
COc1ccc(-c2ccnc3nc(N4CCN(c5ccccc5)CC4)nn23)cc1	20.6µM*	-12.1%	-10.5	0.8%	?
O=C(CN1C(=O)c2ccccc2S1(=O)=O)Nc1cccc(S(=O)(=O)N2CCCCC2)c1	18.4µM*	-7.0%	29.2	-1.2%	?
CC(C)(C)OC(=O)N[C@H]1C=C[C@@H](OC(=O)CC(=O)OCC(F)(F)F)C1	2.1%	3.0%	27.5	1.9%	-0.8%
Cc1nn(-c2ccccc2)c(N2CCCC2)c1/C=N/Nc1ccc(S(N)(=O)=O)cc1[N+](=O)[O-]	14.6µM*	-16.3%	-3.1	-18.2%	16.4µM*
SMILES	TDP1 cell noCPT	HT1080 IDH1KD tx	IL-1B inflam inh	HT1080NT lethal	DT40 TDP1 CPT
Cc1ccc(S(=O)(=O)NCc2ccc(C(=O)NC3CC3)cc2)cc1	1.6%	-0.9%	7.1	6.3%	-3.1%
CCNS(=O)(=O)c1ccc2c(c1)NCC2	8.9%	20.9%	13.5	23.1%	1.1%
Cc1ccn(CCC(=O)Nc2ccc3c(c2)OCO3)n1	-12.2%	11.0%	-9.4	-9.5%	-2.0%
C=CCNC(=O)C1CC1(c1ccc(C)cc1)c1ccc(C)cc1 (stereo not drawn)	-12.2%	-25.3%	-11.2	-1.3%	1.7%
N#Cc1c(NCCN)nc(-c2ccccc2)c2c1CCCC2	?	?	-55.1*	?	?
Cc1ccc(-c2cc(C(=O)Nc3cc([N+](=O)[O-])ccc3C)no2)cc1F	-0.8%	.	.	.	-19.4%
O=C(Nc1ccc(Nc2ccccc2)cc1)c1ccco1	20.6µM*	?	-100.1*	-2.6%	20.6µM*
CCCCNC(=O)C1(C)CCN1C(=O)c1csnn1 (stereo not drawn)	-11.3%	7.0%	3.0	?	-10.9%
CC(C)c1ccc(NC(=O)Cc2cn(C)c3ccccc23)cc1	16.4µM*	2.1%	8.4	-1.5%	-29.4%
COc1cccc(OCc2nc3ccccc3c(=O)n2N)c1	-12.3%	-10.2%	8.1	-3.8%	?
CN(CC(=O)Nc1ccc(F)c(F)c1F)C(=O)CN1C(=O)C2CCCCC2C1=O (stereo not drawn)	-26.8%	5.2%	29.8	2.3%	7.9%
CC(C)C(C(=O)Nc1ccncc1)c1ccc(Cl)cc1 (stereo not drawn)	16.4µM*	?	27.0	-17.2%	?
Cc1cccc(OCCSCc2nc3ccccc3[nH]2)c1	20.6µM*	-6.0%	7.6	-9.4%	16.4µM*
CCc1ccc(NC(=O)C2CCCN(c3nn4cc(-c5ccc(OC)cc5)nc4s3)C2)cc1 (stereo not drawn)	13µM*	.	.	.	?
COc1ccc(CNCC(O)(c2ccccc2)c2ccccc2)cc1	18.4µM*	-19.8%	-78.3*	-9.5%	?
COc1ccc(NC(=O)CCCNC(=O)c2ccc(Cl)cc2)cc1S(=O)(=O)N1CCCCC1	20.6µM*	1.5%	-4.9	-3.3%	?
COc1ccc2c(c1)c(C(=O)N/N=C/c1ccc(Br)cc1)c(C)n2C	10.3µM*	18.4µM*	-21.9	?	10.3µM*
CC(C)(C)c1ccc(C(=O)O[C@H]2[C@H](Cc3ccccc3)NS(=O)(=O)[C@H]3C[C@@H]4C=C[C@]23O4)cc1	?	-3.4%	-25.0	-13.9%	?
O=C(COC(=O)c1cc[n+]([O-])cc1)NCC12CC3CC(CC(C3)C1)C2	-13.2%	2.6%	5.2	4.3%	-18.3%
Cc1[nH]c2ccccc2c1C(=O)CSc1ccc(Cl)cc1	?	-19.4%	-16.3	-0.3%	23.1µM*
CCOc1ccc(NC(=O)c2noc3c2CSc2ccccc2-3)cc1	-24.7%	.	.	.	-9.1%
Cn1c(SCC(=O)Nc2ccc3nc(SCC(=O)N4CCCC4)sc3c2)nnc1-c1ccccc1	?	-18.6%	?	-9.4%	-10.9%
Cc1cc(NC(=O)c2cc(-c3ccccn3)nc3c(Cl)cccc23)no1	-13.8%	-7.4%	16.9	-7.9%	-17.8%
